Screening data: PubChem, National Center for Advancing Translational Sciences (NCATS)
Cruzain inh Det: qHTS Assay for Promiscuous and Specific Inhibitors of Cruzain (with detergent); purified cruzain, Z-FR-AMC fluorescence, 0.01% Triton; Potency, µM, most hits filed as inhibitors; hit rate 0.43% among 200,000; note: nearly all actives have a fitted effect of over 40% in size
Target sequence (P25779 123-467 limits assumed): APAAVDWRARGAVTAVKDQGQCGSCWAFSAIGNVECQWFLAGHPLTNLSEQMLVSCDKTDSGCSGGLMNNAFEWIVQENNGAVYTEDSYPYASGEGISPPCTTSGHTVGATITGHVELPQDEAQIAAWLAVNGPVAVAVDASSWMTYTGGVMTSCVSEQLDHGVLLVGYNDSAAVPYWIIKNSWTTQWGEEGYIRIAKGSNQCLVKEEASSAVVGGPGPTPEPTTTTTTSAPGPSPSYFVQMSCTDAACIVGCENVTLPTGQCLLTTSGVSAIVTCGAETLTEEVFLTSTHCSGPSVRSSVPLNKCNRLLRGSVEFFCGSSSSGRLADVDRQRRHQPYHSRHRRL
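Compounds were screened in titration against cruzain (1.5 nM) with 0.01% Triton X-100 to counter colloidal aggregation. Activity was the AMC fluorescence increase over 60 s after adding 2 uM Z-FR-AMC at pH 5.5.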
Cruzain inh noDet: qHTS Assay for Promiscuous and Specific Inhibitors of Cruzain (without detergent); Cruzipain (Trypanosoma cruzi), P25779; purified cruzain, Z-FR-AMC fluorescence, no detergent; Potency, µM, actives largely listed as inhibitors; hit rate 2.3% among 200,000; AID 1476, 2009; note: nearly all actives have a fitted effect of over 40% in size
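Purified cruzain at 1.5 nM, pre-incubated 15 min with compound at room temperature in 100 mM sodium acetate pH 5.5, 5 mM DTT, 0.00005% Triton X-100. Reaction started with 2 uM Z-FR-AMC; AMC fluorescence increase over 60 s gives rate.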
Hits are given with their value; – = inactive; ? = inconclusive. The list is not random: actives were taken first. Their share in the collection is about 2.5%. Calls come from the whole dose curve; as a rule, active = well fitted curve in the direction sought with a large enough effect; inconclusive = small, poorly fitted or top-dose-only effect, or another doubt; inactive = no such curve, though single readings can be large; an effect the other way counts as inactive or inconclusive.

SMILES | Cruzain inh Det | Cruzain inh noDet
COc1ccc(-c2onc3ccc(Cl)cc23)cc1 | – | –
CC(=O)N1c2ccc(S(=O)(=O)NCC3CCC(C(=O)Nc4cc(C)ccc4C)CC3)cc2CC1C (configuration not stated) | – | ?
Cc1csc(NC(=O)c2cc3c(s2)CCC3)n1 | – | –
COc1ccc(CCNC(=O)CCCn2c(=O)c3ccccc3n(Cc3ccccc3)c2=O)cc1OC | – | ?
COc1ccc(CCNc2ncnc3c2nnn3C)cc1 | – | –
Cc1ccc(NS(=O)(=O)c2ccc(-c3cc(C)no3)cc2)c(C)c1 | – | –
CCc1nnc(NC(=O)c2nc(SCc3ccc(F)cc3)ncc2Cl)s1 | – | –
COC(=O)c1c(-c2cccs2)csc1NC(=O)c1cc(OC)cc(OC)c1 | – | –
Cc1ccccc1Cn1ccn(-c2ccc(F)c(F)c2)c(=O)c1=O | – | –
CCOP(=O)(OCC)C(C#N)=C1SCN(c2ccc(Cl)cc2)CS1 | – | 12.6µM
C(=C\c1nc(-c2ccccc2)oc1Nc1ccc2ccccc2c1)/c1ccccc1 | – | 25µM
Nc1nnnn1/N=C/c1ccccc1OCc1ccc(Cl)cc1 | – | –
COC(=O)c1sc2nc(SCc3ccccc3C)n(N)c(=O)c2c1C | – | 31.6µM
Cc1cc(C)n(-c2nc(C)c(C)c(=O)n2CC(=O)Nc2ccc(OC(F)(F)F)cc2)n1 | – | –
CCc1ccc(C(=O)CC2(O)C(=O)N(CCc3ccccc3)c3ccc(Cl)cc32)cc1 (configuration not stated) | – | –
COc1cccc(N2CCN(C(=O)c3cnn(-c4ccc(C)cc4C)c3C3CCN(C(=O)OC(C)(C)C)CC3)CC2)c1 | – | ?
CCn1c2ccccc2c2cc(NC(=O)C(C)Oc3ccc(OC)cc3)ccc21 (configuration not stated) | – | 25µM
CCCCNc1nc2c(S(=O)(=O)c3ccc(C)cc3)nnn2c2ccsc12 | – | –
O=C(Nc1nc2ccccc2s1)c1cccn(Cc2ccccc2)c1=O | – | –
CCOc1cccc2sc(NC(=O)c3ccc(S(=O)(=O)N4CCCCC4C)cc3)nc12 (configuration not stated) | – | –
Cc1cccc(CN2C(=O)c3ccccc3Sc3ccc(C(=O)NCCc4ccccc4)cc32)c1 | – | ?
O=c1cc(-c2ccccc2)nc2nc(-c3ccco3)[nH]n12 | – | 0.4µM
CC(=O)c1cccc(NC(=O)c2nc(-c3ccccc3)n(-c3ccccc3C)n2)c1 | – | 7.9µM
Cc1nc2c(C(=O)NCc3ccc4c(c3)OCO4)cnn2c(C)c1Cc1ccc(F)cc1Cl | – | 16µM
CC(=O)c1ccc(-c2cccc(-c3cc(=O)oc4ccc(C(C)(C)C)cc34)c2)cc1 | – | 28.2µM
SMILES | Cruzain inh Det | Cruzain inh noDet
CC(C)n1cc(/C=N\NC(=O)c2cc3c(ccc4ccccc43)o2)c2ccccc21 | – | 5µM
CN(C)c1ccc(NC(=O)Cn2c(SCc3ccc(F)cc3)nc3ccncc32)cc1 | – | –
Cc1ccc(C)c(N2CCN(S(=O)(=O)c3ccc(F)c(C(=O)Nc4ccc(Cl)cc4Cl)c3)CC2)c1 | – | ?
COc1ccc(/C=C/C=C2\N=C(SC)SC2=O)cc1 | – | –
C=CCn1c(O)c(N=NC(=O)OC(C)(C)C)c2ccccc21 | – | –
C=C(Cl)CSC(=S)N(CC)CC | – | –
COc1cccc(C(=O)NCC(=O)N/N=C/c2ccc(OC(=O)c3cccs3)c(OC)c2)c1 | – | –
Cn1c(=O)c2sccc2n2c(CCC(=O)N3CCN(c4ccc(F)cc4)CC3)nnc12 | – | –
Cc1c(-c2nc(-c3ccc4c(c3)OCO4)no2)nnn1-c1ccc(C(C)C)cc1 | – | –
CC1=NN(C(N)=S)C(=O)C1N=Nc1c(C)cc(C)cc1C (configuration not stated) | – | 12.6µM
CC1(C)Cc2c(C#N)c(SCC(=O)c3ccccc3)nc(N3CCOCC3)c2CS1 | – | 25.1µM
O=C(COC(=O)[C@H](Cc1c[nH]c2ccccc12)NC(=O)c1ccc(Cl)cc1)Nc1ccc2c(c1)OCO2 | 3.55µM | 20µM
Cc1noc(C)c1C(=O)N1CCC2(CCN(C(=O)NC(C)C)CC2)CC1 | – | –
Cc1ccc(S(=O)(=O)C2(C(=O)Nc3ccc(Cl)c(C(F)(F)F)c3)CC2)cc1 | – | –
CC(C)CCNC(=O)[C@H](CC(C)C)NC(=O)[C@H]1O[C@@H]1C(=O)O | 0.1µM | 0.1µM
Cc1ccccc1CN1c2ccccc2-c2nc(SCC(=O)NCc3ccccc3)ncc2S1(=O)=O | – | –
Cc1ccc(-n2nnnc2SCc2nc3sc(C)c(C)c3c(=O)[nH]2)cc1 | – | ?
CN(C)CCOC(=O)c1ccc(N)cc1 | – | –
NC1=NC2(CCCCC2)N=C(Nc2ccc(Br)cc2)N1 | 28µM | 20µM
O=C(CN1C(=O)/C(=C/c2ccccc2)SC1=S)Nc1ncc(Cc2ccccc2)s1 | – | 4µM
O=C(/C=C/c1ccc(Cl)c([N+](=O)[O-])c1)Nc1ccc(N2CCCC2)c(Cl)c1 | – | 20µM
COCCNC(=S)NCCCNc1nc2cc3c(cc2cc1C#N)OCO3 | 18µM | ?
Cc1noc(C)c1-c1ccc2ncnc(N(C)Cc3ccco3)c2c1 | – | –
O=[N+]([O-])c1ccc(N2CCOCC2)cc1NC(c1ccccc1)c1ccccc1 | – | ?
COc1ccccc1Nc1sc(C(=O)c2ccc(C)cc2C)c(N)c1S(=O)(=O)c1ccccc1 | – | 7.94µM
SMILES | Cruzain inh Det | Cruzain inh noDet
CCCCN(CC)CCCNC(=O)C1CCN(c2nc3ccc(CC)cc3s2)CC1 | – | –
O=C1C=CC(=O)C2=C1C1c3ccccc3C2c2ccccc21 | – | –
COc1ccc(-c2c3c(=O)n(C)c(=O)n(C)c3c3c(-c4ccccc4)nc4ccccc4n23)cc1 | – | –
Cc1cc(C)cc(OCC(=O)Nc2cccc(-c3nc4ccccc4[nH]3)c2)c1 | – | –
Cc1cccc(-n2c(C)cc(C(=O)C(=O)Nc3ccccc3F)c2C)c1C | – | –
O=C(Nc1ccc(OC(=O)c2ccccc2)c(-c2nc3ccccc3s2)c1)c1ccccc1 | – | 7.94µM
CC(C=O)Cc1ccc(C(C)(C)C)cc1 (configuration not stated) | – | –
COc1ccccc1-n1c(=O)n(C)c2c(C(N)=O)nc(-c3cc(OC)c(OC)c(OC)c3)nc21 | – | –
COC(=O)c1ccc(CSc2nnc(NC(=O)c3cc4c(s3)CCCC4)s2)cc1 | – | 6.3µM
Cc1ccccc1CN1c2ccccc2-c2nc(SCC(=O)Nc3cc(F)ccc3F)ncc2S1(=O)=O | – | –
CCOc1ccc(C2=C(C(=O)CC)Sc3nncn3N2C(=O)CC)cc1 | – | –
CCOc1ccccc1N=C1SC(CC(=O)Nc2ccc(OC)cc2OC)C(=O)N1CCC1=CCCCC1 (configuration not stated) | – | ?
Cc1cccc(C(=O)NCCc2nc3ccccc3n2CCC(C)C)c1 | 13µM | –
CC(=O)NC(NC(=S)Nc1ccc(N=Nc2ccccc2C)cc1C)C(Cl)(Cl)Cl (configuration not stated) | – | 7.9µM
O=C(Nc1ccccc1)c1ccc(NCC2CCCO2)c([N+](=O)[O-])c1 (configuration not stated) | – | –
